Measurements published in PubChem BioAssay (EPA / NIEHS).
Records with an inconclusive call do not appear. The source made the active and inactive calls. The calls were made as follows: active = hit-call score of the fitted dose curve at least 0.9, where 1 is the maximum; inconclusive = response in the unintended direction; inactive = score below 0.9.

tested on: not listed separately; assay: ACEA_ER_AUC_viability: ACEA Biosciences xCELLigence Real-Time Cell Analysis on Estrogen Receptor Agonism for Viability (AID 2283782);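 also: hit means loss of impedance signal meaning reduced cell growth or viability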
Summary of the method: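 Viability endpoint: reduced impedance area under the curve relative to DMSO, recorded by real-time electrode sensing over ~80 h of continuous exposure. Duplicate plates of T47D in hormone-depleted medium; eight concentrations, 1:4 dilutions, 100 uM maximum.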

SMILES	outcome	AC50
CCOC(=O)c1ccccc1C(=O)OCC	inactive	–
CC(O)C#N (stereo unspecified)	–	50 µM (active)
CCCCC(CC)COP(=O)(Oc1ccccc1)Oc1ccccc1 (stereo unspecified)	–	85.5 µM (active)
O=S1(=O)OCC2C(CO1)C1(Cl)C(Cl)=C(Cl)C2(Cl)C1(Cl)Cl (stereo unspecified)	–	83 µM (active)
COC(N)=O	inactive	–
CC(C)(C)OOC(C)(C)C	inactive	–
CC(C)(C)c1ccccc1OP(=O)(Oc1ccccc1)Oc1ccccc1	inactive	–
CCOP(=S)(OCC)SCn1nnc2ccccc2c1=O	inactive	–
Oc1ccc(I)cc1	–	73.7 µM (active)
COP(=O)(O)OC	inactive	–
O=C(CBr)OCc1ccccc1	inactive	–
C=CC(=O)OCC(CC)(COC(=O)C=C)COC(=O)C=C	–	10.1 µM (active)
Cc1cc(C)c(C(=O)P(=O)(c2ccccc2)c2ccccc2)c(C)c1	–	73.1 µM (active)
CCC(C)(C)c1ccc(O)cc1	–	88.4 µM (active)
CC1(C)CN=C(NN=C(/C=C/c2ccc(C(F)(F)F)cc2)/C=C/c2ccc(C(F)(F)F)cc2)NC1	–	2.02 µM (active)
COCCOCCO	inactive	–

target: AR (gene 367) (UniProt P10275); assay: ACEA_AR_agonist_80hr: ACEA Biosciences xCELLigence Real-Time Cell Analysis on Androgen Receptor Agonism for Proliferation (AID 2283783);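 also: hits increase impedance growth signal above DMSO baseline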
Sequence (P10275 whole entry, looked up): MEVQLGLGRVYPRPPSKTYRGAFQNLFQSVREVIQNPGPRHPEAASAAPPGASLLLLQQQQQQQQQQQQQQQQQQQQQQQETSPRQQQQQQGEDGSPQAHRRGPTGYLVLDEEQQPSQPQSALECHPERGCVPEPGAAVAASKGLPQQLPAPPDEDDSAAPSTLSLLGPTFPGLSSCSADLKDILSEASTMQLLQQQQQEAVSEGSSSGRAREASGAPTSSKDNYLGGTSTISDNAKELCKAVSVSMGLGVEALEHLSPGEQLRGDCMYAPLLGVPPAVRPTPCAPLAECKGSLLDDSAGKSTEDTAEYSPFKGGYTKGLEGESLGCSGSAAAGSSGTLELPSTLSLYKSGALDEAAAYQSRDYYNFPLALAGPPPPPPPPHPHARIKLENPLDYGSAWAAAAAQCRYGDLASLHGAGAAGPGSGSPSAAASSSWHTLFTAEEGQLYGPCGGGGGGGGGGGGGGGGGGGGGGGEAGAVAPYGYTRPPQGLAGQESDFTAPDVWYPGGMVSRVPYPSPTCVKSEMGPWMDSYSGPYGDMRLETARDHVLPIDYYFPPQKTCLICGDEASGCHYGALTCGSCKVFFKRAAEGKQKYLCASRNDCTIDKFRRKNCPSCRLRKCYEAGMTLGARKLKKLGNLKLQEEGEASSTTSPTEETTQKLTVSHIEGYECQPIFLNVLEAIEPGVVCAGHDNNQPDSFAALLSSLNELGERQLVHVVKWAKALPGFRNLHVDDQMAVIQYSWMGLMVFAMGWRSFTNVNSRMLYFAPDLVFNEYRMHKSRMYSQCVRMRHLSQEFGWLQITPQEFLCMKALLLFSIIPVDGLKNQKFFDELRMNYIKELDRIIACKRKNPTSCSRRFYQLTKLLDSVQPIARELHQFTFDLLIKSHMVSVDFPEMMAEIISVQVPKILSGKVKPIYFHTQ
Summary of the method: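 Eight concentrations, 1:4 serial dilution from a 100 uM final top, in biological duplicate. Impedance-based real-time growth of 22Rv1 cells after overnight baseline, recorded hourly and read at 80 hours. Controls: testosterone, MG132, assay media.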

SMILES	outcome
CCNc1nc(Cl)nc(NC(C)(C)C)n1	inactive
CCN(CC)c1ccccc1	inactive
CCCCN(CC)C(=O)SCCC	inactive
c1cc2c3c(cccc3c1)CC2	inactive

tested on: not listed separately; assay: STM_H9_NormalizedViability: Cytotoxicity Assessment at 120 hours in the Stemina devTOX quickPredict H9 human embryonic stem cell (hESC)-based Assay (AID 2283784)
Summary of the method: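 Viability of the cell layer was taken from live-cell protease cleavage of a fluorogenic substrate after compound exposure of undifferentiated H9 stem cells, with replenishment each 24h. Fluorescence was normalized to vehicle (0.1% DMSO).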

SMILES	AC50	outcome
Cc1ccc(N)cc1N	36.1 µM (active)	–
Nc1ccc2ccccc2c1	–	inactive
CCC1(c2ccccc2)C(=O)N=C(O)NC1=O (stereo unspecified)	–	inactive
CCOC(=O)c1ccccc1C(=O)OCC	–	inactive
CCCCC(CC)COP(=O)(Oc1ccccc1)Oc1ccccc1 (stereo unspecified)	–	inactive
CCC(C)(C)c1ccc(O)cc1	50 µM (active)	–
O=C(O)C1C(C(=O)O)C2(Cl)C(Cl)=C(Cl)C1(Cl)C2(Cl)Cl (stereo unspecified)	–	inactive

target: AR (gene 367) (UniProt P10275); assay: ACEA_AR_antagonist_80hr: ACEA Biosciences xCELLigence Real-Time Cell Analysis on Androgen Receptor Antagonism for Proliferation (AID 2283787);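 also: 22Rv1 human prostate cancer cells with growth followed by electrical impedance; hits lower the impedance growth signal relative to DMSO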
Summary of the method: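 Impedance-based real-time growth of 22Rv1 prostate cells, read 80 h after dosing. Eight concentrations, 1:4 series, top 100 uM final (0.5% DMSO), n = 2; signal decrease scored against DMSO.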

SMILES	outcome	AC50
CO/N=C(/C(=O)OC)c1ccccc1COc1ccccc1C	inactive	–
CCNc1nc(Cl)nc(NC(C)(C)C)n1	inactive	–
CCN(CC)c1ccccc1	inactive	–
CCCCC(CC)COP(=O)(Oc1ccccc1)Oc1ccccc1 (stereo unspecified)	–	16.6 µM (active)
CCCCN(CC)C(=O)SCCC	inactive	–
c1cc2c3c(cccc3c1)CC2	inactive	–
[N-]=[N+]=[N-]	–	50 µM (active)
CC1(C)CN=C(NN=C(/C=C/c2ccc(C(F)(F)F)cc2)/C=C/c2ccc(C(F)(F)F)cc2)NC1	–	12.3 µM (active)
CC(C)(C)N(NC(=O)c1ccc(Cl)cc1)C(=O)c1ccccc1	inactive	–
